hDAT+cocaine – changed hDAT dopamine uptake under cocaine IC80, either direction, primary screen, cocaine antagonist project, cell-based, LLC-PK1 hDAT, [14C]-dopamine uptake, MLSMR; B-score at 10 µM; Sodium-dependent dopamine transporter (Homo sapiens), Q01959; LLC-PK1 hDAT cells, [14C]-dopamine uptake with cocaine IC80; actives deviate in either direction; 110,000 tested, 1.3% active;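 active = Z score or B-score, a plate-position-corrected score, falls beyond the plate's 99.7% confidence bounds, in either direction; inactive = both scores lie inside the 99.7% bounds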;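 note: scored against the spread of the other compound wells on the same plate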
BAP1 block – inhibitors of BAP1 deubiquitinase, primary screen, biochemical, Ub-AMC fluorescence, kinetic; recombinant BAP1, Ub-AMC hydrolysis fluorescence kinetic; stronger effect = lower value; calls only at 20 µM; 72,000 tested, 0.48% active; AID 436, 2006;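 active = activity remaining at or below 50% of control, provided the compound also passes the data quality filters; inactive = the rest, including low values that fail the filters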;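 note: 100% = DMSO wells rate and 0% = substrate alone blank rate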
Target sequence (Q92560 whole entry, looked up): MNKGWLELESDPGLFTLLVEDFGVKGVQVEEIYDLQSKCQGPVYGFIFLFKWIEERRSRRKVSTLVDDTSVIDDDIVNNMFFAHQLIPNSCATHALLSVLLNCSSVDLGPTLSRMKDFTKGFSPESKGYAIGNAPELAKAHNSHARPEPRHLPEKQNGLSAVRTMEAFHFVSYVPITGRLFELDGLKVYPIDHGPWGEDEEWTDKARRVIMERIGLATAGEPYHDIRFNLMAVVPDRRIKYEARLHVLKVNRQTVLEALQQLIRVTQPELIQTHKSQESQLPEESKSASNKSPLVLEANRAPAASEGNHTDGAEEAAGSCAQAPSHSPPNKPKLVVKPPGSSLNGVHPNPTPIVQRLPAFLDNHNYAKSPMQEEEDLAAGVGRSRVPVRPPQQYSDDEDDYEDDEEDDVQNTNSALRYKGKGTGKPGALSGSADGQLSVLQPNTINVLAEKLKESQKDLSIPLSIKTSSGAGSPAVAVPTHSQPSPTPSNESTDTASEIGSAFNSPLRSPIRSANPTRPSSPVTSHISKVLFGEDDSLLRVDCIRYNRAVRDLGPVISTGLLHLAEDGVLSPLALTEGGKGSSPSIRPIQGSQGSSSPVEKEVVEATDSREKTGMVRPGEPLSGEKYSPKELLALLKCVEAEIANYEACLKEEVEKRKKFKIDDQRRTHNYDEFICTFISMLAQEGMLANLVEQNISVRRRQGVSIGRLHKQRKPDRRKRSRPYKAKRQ
D1 mod – D1 CRE-luciferase signal change, two-sided – cell-based, HEK293 D1, dopamine EC30, D1 allosteric modulator project, primary screen. D(1A) dopamine receptor (Homo sapiens), P21728. dopamine EC30 potentiation; actives deviate in either direction. B-score at 10 µM. 58,000 tested, 5.9% active. AID 641, 2007;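 active = luminescence count or its row- and column-corrected plate score outside the 99.7% band of the plate's sample wells, on either side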
D1 mod confirm – D1 receptor positive allosteric modulators, retest, confirmation, cell-based, HEK293 D1, CRE-luciferase, duplicate | luminescence at 10 µM | shares compounds with D1 mod | 2,200 tested, 88% active | AID 642, 2007 | dopamine EC30 potentiation; stronger effect = higher value;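 active = luminescence in either of two replicates above the same-plate mean plus 3 SD of the low-dose dopamine control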
D1 ag no DA – D1 receptor agonism without dopamine, confirmation, mechanism study for D1 allosteric modulator project, cell-based, HEK293 D1, CRE-luciferase, secondary assay 1; shares compounds with D1 mod; luminescence, no dopamine; stronger effect = higher value; 1,900 tested, 0.8% active; luminescence at 10 µM; in the data active = luminescence above about 3900
Isoprot counter – isoproterenol response counter-screen activity for D1 modulators | shares compounds with D1 mod | HEK293 D1 CRE-luciferase, isoproterenol EC30 counter-screen; stronger effect = higher value | luminescence at 10 µM | 2,200 tested, 63% active;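 active = luminescence in either replicate above plate mean of wells with a partly effective reference agonist dose plus 3 SD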;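 note: isoproterenol raises cAMP through native beta-adrenoceptor Gs so signal bypasses D1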
Starred values were filed as active, the others as inactive. The sample as a whole holds a higher share of hits than the screen did.

Screening COc1cc2ccccc2cc1C(=O)Nc1ccc2oc(-c3ccc(Br)cc3)nc2c1 returned BAP1 block inactive.
`CCCCN=c1scc(-c2ccc3c(c2)NC(=O)CO3)n1N=C1CCCC1` gave hDAT+cocaine -0.0013.
Screening N#Cc1cc2c(nc1SCc1cccnc1)CCCCC2 returned hDAT+cocaine 0.74, BAP1 block inactive, D1 mod 10*, D1 mod confirm 23880*, D1 ag no DA 1748 and Isoprot counter 7692*.
For CCOc1ccccc1NC(=O)C1=C(C)NC(=S)NC1c1cccc(Cl)c1 (centres undefined) the results were BAP1 block inactive.
`CCOc1ccc(Cc2nc(-c3nonc3N)no2)cc1OCC` gave hDAT+cocaine 0.67, BAP1 block inactive, D1 mod 7.7*, D1 mod confirm 13988*, D1 ag no DA 1580 and Isoprot counter 3632*.
`Cc1cc(=O)oc2c1ccc1oc(/C(=N/O)c3ccccc3)c(C)c12` gave hDAT+cocaine 0.11, BAP1 block inactive, D1 mod 5.2*, D1 mod confirm 7656*, D1 ag no DA 1496 and Isoprot counter 3600*.
Screening NC(=O)c1c(NC(=O)CSc2nnc(-c3ccco3)n2-c2ccccc2)sc2c1CCC2 returned hDAT+cocaine 1.4, BAP1 block inactive, D1 mod 4.8*, D1 mod confirm 10124*, D1 ag no DA 1620 and Isoprot counter 2920.
`CCOC(=O)c1ccc(NC(=O)COc2cc(C)c(Cl)c(C)c2)cc1` gave BAP1 block inactive.
`O=[N+]([O-])c1cc(-n2cnnn2)ccc1Cl` gave BAP1 block inactive.
`COc1ccc(C(=O)n2nc(-c3ccccc3)nc2N)cc1OC` gave hDAT+cocaine 0.25, BAP1 block inactive, D1 mod 6.1*, D1 mod confirm 15096*, D1 ag no DA 1896 and Isoprot counter 3496*.
For COc1cccc(-c2cc(C(F)(F)F)nc(N3CCN(c4ccccc4)CC3)n2)c1 the results were hDAT+cocaine 0.72.
`CC(=O)N1CCc2cc(S(=O)(=O)NCCC(=O)N3CCc4ccccc4C3)ccc21` gave hDAT+cocaine 1.2, BAP1 block inactive and D1 mod 0.31.
Screening COc1ccc(NC(=O)c2cc(-c3ccc(Br)cc3)nc3ccccc23)cc1 returned BAP1 block inactive.
`Cc1ccccc1OCCn1nc(C(=O)O)c2ccccc2c1=O` gave hDAT+cocaine 0.57, BAP1 block inactive, D1 mod 3.9*, D1 mod confirm 7632*, D1 ag no DA 1464 and Isoprot counter 3756*.
`CC1(C)CC(=O)C2=C(C1)OC(N)=C(C#N)C2c1cccc(OC(=O)c2ccco2)c1` (centres undefined) gave hDAT+cocaine -0.0094, BAP1 block inactive, D1 mod 6.3*, D1 mod confirm 5824*, D1 ag no DA 1580 and Isoprot counter 2360.
`O=C(CN1CCN(Cc2ccc3c(c2)OCO3)CC1)c1ccc(F)cc1` gave BAP1 block inactive.
Screening O=C(Cn1c2ccccc2c(=O)c2ccccc21)N1CCN(c2ccc([N+](=O)[O-])cc2)CC1 returned BAP1 block inactive.
For O=c1[nH]c(SCc2ccccc2Cl)nc2c1cnn2-c1ccccc1 the results were hDAT+cocaine -0.092, BAP1 block inactive, D1 mod 7.6*, D1 mod confirm 6188 and Isoprot counter 3076*.
`CC(Cl)=CCN1C(=O)C(=O)c2cccc(C)c21` gave BAP1 block inactive.
Screening O=C(c1coc2ccc(O)c(CN3CCOCC3)c12)C1CC1 returned hDAT+cocaine 0.13, BAP1 block inactive and D1 mod 0.054.
COc1cc(C2C(C(C)=O)=C(O)C(=O)N2c2ccc(C)cc2)ccc1O (centres undefined) was read as hDAT+cocaine 0.05.
Cn1c(=O)c2c(nc(NCc3ccc4c(c3)OCO4)n2Cc2ccccc2)n(C)c1=O was read as hDAT+cocaine -0.11 and BAP1 block inactive.
CC(C)N(Cc1nc(-c2ccccc2)no1)C(=O)CN1C(=O)c2ccccc2C1=O was read as hDAT+cocaine -0.029, BAP1 block inactive and D1 mod -0.09.
CCOC(=O)COc1ccc(S(=O)(=O)NCc2ccncc2)cc1 was read as hDAT+cocaine 0.3, BAP1 block inactive and D1 mod 0.13.
For CN(C(=O)c1coc(=O)c2ccccc12)c1ccc(F)cc1 the results were BAP1 block inactive and D1 mod 0.44.
COC(=O)c1cccc(C(=O)Oc2ccc3ccccc3c2Br)n1 was read as BAP1 block inactive.
Screening O=C(c1nn2c(c1Cl)NC(c1cccs1)CC2C(F)(F)F)N(Cc1ccccc1)c1ccccc1 (centres undefined) returned BAP1 block inactive.
Screening CCOC(=O)c1cc(-c2cccs2)nn1CCC#N returned hDAT+cocaine 1.3 and BAP1 block inactive.
Cn1c(=O)c2c(nc(SCCCC#N)n2Cc2c(F)cccc2Cl)n(C)c1=O was read as hDAT+cocaine 0.1, BAP1 block inactive, D1 mod 5.8*, D1 mod confirm 7192*, D1 ag no DA 1824 and Isoprot counter 3908*.
For O=C(CN1CCC(NC(=O)c2ccco2)CC1)Nc1cccc2ccccc12 the results were hDAT+cocaine -0.33.
c1ccc(Cc2nnc3sc(-c4cccs4)nn23)cc1 was read as hDAT+cocaine 0.075, D1 mod 11*, D1 mod confirm 20672*, D1 ag no DA 1736 and Isoprot counter 4516*.
Screening CC1=C(C(=O)OC2CCCCCCC2)C(c2cccc(Oc3ccccc3)c2)NC(=O)N1 (centres undefined) returned BAP1 block inactive.
Screening Cc1c(C(=O)NCc2ccccc2)oc2ccc(S(=O)(=O)N3CCCC3)cc12 returned hDAT+cocaine 0.6, BAP1 block inactive, D1 mod 11*, D1 mod confirm 21124*, D1 ag no DA 1628 and Isoprot counter 6456*.
CCN=C(Nc1ccc2c(c1)OCO2)SC1CC(=O)N(c2ccc(OC)cc2)C1=O (centres undefined) was read as hDAT+cocaine -0.2.
`CC(=O)n1ccc2ccccc21` gave BAP1 block inactive.
O=C(CSc1nc(Nc2ccccc2)nc(N2CCOCC2)n1)Nc1ccc2c(c1)OCCO2 was read as hDAT+cocaine 0.12, BAP1 block inactive, D1 mod 3.4*, D1 mod confirm 8860* and Isoprot counter 3340*.
